# Measurements taken from PubChem BioAssay AID651871 (Sanford-Burnham Center for Chemical Genomics, 2012).
# Where “and” joins values, the source holds several entries; their conditions need not be identical. Equal values may be shown once.
# Test system: H9c2
# Assay: cardiomyocyte survival under oxidative or metabolic stress – cell-based, panel, H9c2 and HL-1, ATP luminescence, set 2, SAR follow-up (AID 651871);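 also: cells exposed to stressor for 2 h before ATP readout; reference of the scale not given here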
# Conditions: H9c2/HL-1 cardiomyocytes, 2-deoxyglucose stress, with 2-deoxyglucose; run 14, at 79 µM (top of the series)
row,SMILES,activity (protection/inhibition)
1,CCOC(=O)c1cccc(NC(=O)CNC(=O)c2cc(-c3cc(OC)c(OC)c(OC)c3)nc3ccccc23)c1,95.1%
2,COc1ccc2c(c1OC)C(=O)N1c3ccccc3C(=O)N(Cc3cccc(Cl)c3Cl)C21 (stereo not drawn),74.7% and 78.2% and -6.22%
3,COc1ccc2nc(-c3cc(OC)c(OC)c(OC)c3)cc(C(=O)NCC(=O)Nc3ccc(C(C)=O)cc3)c2c1,89.3%
